The results in this text go back to PubChem BioAssay (EPA / NIEHS).

As usually defined, the AC50 is the concentration at which the activity in the assay is half-maximal.

Assay [1] can be described thus: ATG_PXRE_CIS: Attagene CIS-FACTORIAL HepG2 Assay for human Pregnane X Receptor Element (PXRE) (AID 2282957). As to conditions: HepG2 Attagene CIS-FACTORIAL PXRE reporter, mRNA; actives raise or lower the signal. An outline of the steps:
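Read-out: fluorescence of reporter-specific RT-PCR products resolved by capillary electrophoresis, fitted bidirectionally relative to DMSO. Human HepG2 liver cells carried transfected cis-promoter reporter units and were exposed to chemicals for 24 h.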

The nature of assay [2]: ATG_PPRE_CIS: Attagene CIS-FACTORIAL HepG2 Assay for human Peroxisome Proliferator-activated Response Element (PPRE) (AID 2282958). The following applies: HepG2 PPRE cis-element reporter, Attagene transcription factor profiling; actives raise or lower the signal. The method, boiled down:
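PPRE activity in HepG2: transient cis-reporter transfection, 24 h compound incubation, reporter mRNA by RT-PCR and CE fluorescence; gain/loss fitted against DMSO.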

The nature of assay [3]: ATG_RORE_CIS: Attagene CIS-FACTORIAL HepG2 Assay for human RAR-related Orphan Receptor Element (RORE) (AID 2282959). As to conditions: HepG2 Attagene cis-factorial RORE reporter, mRNA; actives raise or lower the signal. The method, boiled down:
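A 24-hour exposure of transfected HepG2 hepatoma cells precedes RNA isolation and reporter RT-PCR. Labeled products are digested with HpaI and resolved by capillary electrophoresis, with gain or loss of signal scored relative to DMSO.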

Assay [4] in a line: ATG_Sox_CIS: Attagene CIS-FACTORIAL HepG2 Assay for human SRY-box transcription factor (SOX) (AID 2282960). The following applies: HepG2 Attagene cis-factorial SOX reporter, mRNA; actives raise or lower the signal. An outline of the steps:
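HepG2, cis reporter units, 24 h exposure. Reporter mRNA: RT-PCR → FAM labelling → HpaI → CE fluorescence. Bidirectional fit vs DMSO.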

In assay [5] the target is Transcription factor Sp1 (Homo sapiens) (UniProt P08047). As to the kind of experiment: ATG_Sp1_CIS: Attagene CIS-FACTORIAL HepG2 Assay for human Specificity Protein 1 (Sp1) (AID 2282961). The following applies: HepG2 Sp1 cis-reporter transcription, actives raise or lower the signal. An outline of the steps: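 Liver-derived HepG2 cells, cis-element reporter library, 24 h treatment; RNA isolated, cDNA amplified with reporter-specific primers, FAM-labeled fragments sized on capillary analyzer. DMSO baseline, bidirectional curve fit.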
Chain of Transcription factor Sp1 (Homo sapiens) (P08047 whole entry, looked up, the tested form may be a part): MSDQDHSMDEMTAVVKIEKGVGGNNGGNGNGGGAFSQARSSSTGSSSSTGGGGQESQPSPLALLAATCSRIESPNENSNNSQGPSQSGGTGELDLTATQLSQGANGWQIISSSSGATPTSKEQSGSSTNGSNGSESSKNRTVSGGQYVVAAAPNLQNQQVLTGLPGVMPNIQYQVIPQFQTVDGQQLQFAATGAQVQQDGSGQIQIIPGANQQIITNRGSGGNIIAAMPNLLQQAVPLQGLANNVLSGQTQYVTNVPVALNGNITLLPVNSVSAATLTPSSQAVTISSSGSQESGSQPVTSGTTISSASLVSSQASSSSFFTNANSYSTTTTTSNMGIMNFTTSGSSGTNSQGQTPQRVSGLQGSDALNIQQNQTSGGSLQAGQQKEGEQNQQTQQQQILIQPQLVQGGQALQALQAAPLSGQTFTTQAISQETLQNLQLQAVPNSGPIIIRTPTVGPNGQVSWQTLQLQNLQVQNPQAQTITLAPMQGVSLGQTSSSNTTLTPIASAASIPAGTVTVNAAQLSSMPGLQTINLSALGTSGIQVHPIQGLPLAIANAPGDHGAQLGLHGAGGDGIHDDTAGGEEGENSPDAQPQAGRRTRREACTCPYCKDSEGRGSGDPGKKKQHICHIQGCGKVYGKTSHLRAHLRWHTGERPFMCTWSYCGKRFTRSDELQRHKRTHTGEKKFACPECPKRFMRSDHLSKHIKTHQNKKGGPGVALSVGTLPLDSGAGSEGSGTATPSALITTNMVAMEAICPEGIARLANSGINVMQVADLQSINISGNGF

Assay [6] can be described thus: ATG_SREBP_CIS: Attagene CIS-FACTORIAL HepG2 Assay for human Sterol Regulatory Element Binding (SREBP) (AID 2282962). The following applies: HepG2 Attagene cis-factorial SREBP reporter, mRNA; actives raise or lower the signal. An outline of the steps: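 Readout: fluorescent reporter-transcript peaks resolved by capillary electrophoresis after RT-PCR. Cells were human HepG2 carrying transfected cis-promoter reporter constructs, dosed for 24 h. Gain or loss of signal was fitted against DMSO controls.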

The target in assay [7] is Signal transducer and activator of transcription 3 (Homo sapiens) (UniProt P40763). As to the kind of experiment: ATG_STAT3_CIS: Attagene CIS-FACTORIAL HepG2 Assay for human Signal Transducer and Activator of Transcription 3 (STAT3) (AID 2282963). The following applies: HepG2, Attagene cis-factorial STAT3 reporter transcription; actives raise or lower the signal. An outline of the steps:
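Fluorescence intensity of 6-FAM-labelled reporter fragments, separated by capillary electrophoresis after RT-PCR, gave the signal. Cells were HepG2 transfected with cis-element reporter units and treated 24 h; fitting was bidirectional relative to DMSO.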

Assay [8] in a line: ATG_TA_CIS: Attagene CIS-FACTORIAL HepG2 Assay for human TA Basal Promoter (AID 2282964). The following applies: HepG2 Attagene CIS-factorial TA basal promoter reporter; actives raise or lower the signal. The method, boiled down:
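Transfected HepG2, 24 h compound exposure; RNA → RT-PCR → FAM primer extension → HpaI cut → CE fluorescence. Gain/loss-of-signal fitted against DMSO negative control. Background-control readout.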

A short description of assay [9]: ATG_TCF_b_cat_CIS: Attagene CIS-FACTORIAL HepG2 Assay for human T-Cell-Factor with beta-catenin (TCF/b-cat) (AID 2282965). As to conditions: HepG2 TCF/beta-catenin cis-reporter transcription, actives raise or lower the signal. The method, boiled down:
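HepG2 cells transiently transfected with cis-promoter-driven multiplexed reporter units; reporter mRNA measured 24 h after dosing by RT-PCR, FAM labelling, HpaI digestion and capillary electrophoresis. Bidirectional fitting relative to DMSO baseline.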

Several values for one entry are separate records, joined by “and”; a condition that tells them apart may be missing. Identical values can stand only once. A structure can be active in one record and inactive in another. Activity calls are given as the source filed them. Rule for the calls: active = hit-call score of the fitted dose curve at least 0.9, where 1 is the maximum; inactive = score below 0.9.

Chain of Signal transducer and activator of transcription 3 (Homo sapiens) (P40763 whole entry, looked up, the tested form may be a part): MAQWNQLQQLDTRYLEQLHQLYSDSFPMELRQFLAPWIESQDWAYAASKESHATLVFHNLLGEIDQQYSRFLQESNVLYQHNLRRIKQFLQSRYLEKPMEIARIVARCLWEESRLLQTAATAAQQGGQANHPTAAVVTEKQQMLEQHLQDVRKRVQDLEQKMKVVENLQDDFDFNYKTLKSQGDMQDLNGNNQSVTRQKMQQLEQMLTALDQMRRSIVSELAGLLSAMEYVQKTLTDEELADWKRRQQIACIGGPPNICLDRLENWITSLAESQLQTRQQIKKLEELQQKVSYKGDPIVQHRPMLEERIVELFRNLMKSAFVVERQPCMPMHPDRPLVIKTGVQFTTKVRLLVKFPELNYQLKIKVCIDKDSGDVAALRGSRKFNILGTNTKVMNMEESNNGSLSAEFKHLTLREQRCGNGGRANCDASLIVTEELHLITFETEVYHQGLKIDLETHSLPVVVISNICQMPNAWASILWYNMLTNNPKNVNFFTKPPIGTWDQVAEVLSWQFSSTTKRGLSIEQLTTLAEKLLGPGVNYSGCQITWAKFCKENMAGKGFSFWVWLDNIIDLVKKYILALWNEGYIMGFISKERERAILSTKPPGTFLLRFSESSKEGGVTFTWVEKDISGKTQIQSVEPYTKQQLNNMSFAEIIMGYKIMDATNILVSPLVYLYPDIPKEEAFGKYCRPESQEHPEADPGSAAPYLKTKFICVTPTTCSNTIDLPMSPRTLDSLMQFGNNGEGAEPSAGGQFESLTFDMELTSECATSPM

Consider `C[N+](C)(CCCNS(=O)(=O)CCC(F)(F)C(F)(F)C(F)(F)C(F)(F)C(F)(F)C(F)(F)F)CC(=O)[O-]`, for which the values for the AC50 in assay [1], in assay [6] and in assay [9] were 0.00267 µM (active), 0.00355 µM (active) and 0.000979 µM (active), respectively. The outcome in assay [2], in assay [3], in assay [4], in [5], in assay [7] and in [8] was inactive.
Take `c1cc[nH]c1`: the call in [1], in [2], in assay [3], in assay [4], in assay [5] and in [6] was inactive. For the same compound, the call in assay [7] and in [8] was inactive.
For the compound `c1cc2cccc3c4cccc5cccc(c(c1)c23)c54`, the call in [1], in assay [2], in assay [3], in [4], in [5] and in assay [6] was inactive. Moreover, the call in assay [7], in assay [8] and in [9] was inactive.
As for `CCCCCCCCCCCCOC(=O)c1cc(O)c(O)c(O)c1`, the AC50 in assay [1] was 2.94 µM (active); in [6] it was 2.85 µM (active). Also, the result in [2], in [3], in assay [4], in assay [5], in [7] and in assay [8] was inactive. For the same compound, in assay [9], the compound was called inactive.
Consider `CCCCCCCCCCCC(=O)O`, for which the compound was classed as inactive in [1], in [2], in assay [3], in assay [4], in [5] and in [7]. In addition, the result in assay [8] and in assay [9] was inactive. In addition, the AC50 in assay [5] is 36.7 µM (active); in assay [6], 52.7 µM (active) and 60 µM (active).
`CCc1cccc(CC)c1N(COC)C(=O)CS(=O)(=O)O`: the AC50 in assay [1] was 3.8 µM (active). In addition, the outcome in assay [2], in [3], in [4], in assay [5], in assay [6] and in assay [7] was inactive. Moreover, the outcome in assay [8] and in assay [9] was inactive.
On to `COc1ccc(C#N)cc1`, for which the result in assay [1], in assay [2], in assay [3], in assay [4], in assay [5] and in assay [6] was inactive. Also, the compound was called inactive in assay [7], in [8] and in assay [9].
As to `C=CC(=O)OCCN(CC)CC`, the AC50 is 66.9 µM (active) in assay [1] and 61.8 µM (active) in assay [6]. Besides, the compound was classed as inactive in [2], in [3], in assay [4], in assay [5], in assay [7] and in assay [8].
Take `O=C(c1cc(O)c(O)c(O)c1)c1ccc(O)c(O)c1O`: the outcome in assay [1], in assay [2], in [3], in assay [4], in assay [5] and in assay [6] was inactive. The compound was classed as inactive in assay [7] and in assay [8].
With `O=C(O)C(F)(F)OC(F)(F)C(F)(F)OC(F)(F)C(F)(F)OC(F)(F)C(F)(F)C(F)(F)C(F)(F)F`, the AC50 in [1] was 11.1 µM (active) and 4.38 µM (active); in assay [2] it was 13.1 µM (active) and 22.1 µM (active); in assay [3], 45.4 µM (active) and 21.6 µM (active); in assay [4], 37.3 µM (active); in assay [5], 31.8 µM (active). Moreover, the call in assay [4], in assay [5], in assay [6] and in [7] was inactive.
`CC[N+](CC)(CC)Cc1ccccc1`: the result in assay [1], in assay [2], in assay [3], in assay [4], in assay [5] and in assay [6] was inactive. Moreover, the compound was classed as inactive in assay [7], in [8] and in [9].
`O=C(c1ccccc1)c1ccccc1`: the AC50 in assay [1] was 51.4 µM (active). The call in assay [1], in assay [3], in [4], in assay [5], in assay [6] and in assay [7] was inactive. For the same compound, the compound was called inactive in [8] and in [9].
For `CC(=O)Nc1ccc(O)cc1`, the result in assay [1], in assay [2], in assay [3], in [4], in assay [5] and in assay [6] was inactive. The call in assay [7], in assay [8] and in assay [9] was inactive.
On to `COc1ccccc1NC(=O)c1cc2ccccc2cc1O`, for which the AC50 in [1] is 1.63 µM (active); in assay [4] it was 100 µM (active); in [5], 27.7 µM (active); in assay [6] it was 55.5 µM (active); in assay [9] it was 123 µM (active). Further, the outcome in [2], in assay [3], in assay [7] and in assay [8] was inactive.
On to `Oc1ccc(Cc2ccccc2O)cc1`, for which, in assay [1], the AC50 is 46 µM (active). The compound was called inactive in assay [2], in assay [3], in assay [4], in assay [5], in assay [6] and in assay [7]. Besides, the result in [8] and in assay [9] was inactive.
Turning to `Nc1ccc(O)c(C(=O)O)c1`, the result in assay [1], in assay [2], in [3], in assay [4], in [5] and in assay [6] was inactive. Besides, the compound was called inactive in assay [7], in assay [8] and in assay [9].
